Inconclusive results are not listed. The source made the active and inactive calls. The calls were made as follows: active = hit-call score of the fitted dose curve at least 0.9, where 1 is the maximum; inactive = score below 0.9.

Sequence of Tyrosine-protein kinase ABL1 (Homo sapiens) (P00519 whole entry, looked up): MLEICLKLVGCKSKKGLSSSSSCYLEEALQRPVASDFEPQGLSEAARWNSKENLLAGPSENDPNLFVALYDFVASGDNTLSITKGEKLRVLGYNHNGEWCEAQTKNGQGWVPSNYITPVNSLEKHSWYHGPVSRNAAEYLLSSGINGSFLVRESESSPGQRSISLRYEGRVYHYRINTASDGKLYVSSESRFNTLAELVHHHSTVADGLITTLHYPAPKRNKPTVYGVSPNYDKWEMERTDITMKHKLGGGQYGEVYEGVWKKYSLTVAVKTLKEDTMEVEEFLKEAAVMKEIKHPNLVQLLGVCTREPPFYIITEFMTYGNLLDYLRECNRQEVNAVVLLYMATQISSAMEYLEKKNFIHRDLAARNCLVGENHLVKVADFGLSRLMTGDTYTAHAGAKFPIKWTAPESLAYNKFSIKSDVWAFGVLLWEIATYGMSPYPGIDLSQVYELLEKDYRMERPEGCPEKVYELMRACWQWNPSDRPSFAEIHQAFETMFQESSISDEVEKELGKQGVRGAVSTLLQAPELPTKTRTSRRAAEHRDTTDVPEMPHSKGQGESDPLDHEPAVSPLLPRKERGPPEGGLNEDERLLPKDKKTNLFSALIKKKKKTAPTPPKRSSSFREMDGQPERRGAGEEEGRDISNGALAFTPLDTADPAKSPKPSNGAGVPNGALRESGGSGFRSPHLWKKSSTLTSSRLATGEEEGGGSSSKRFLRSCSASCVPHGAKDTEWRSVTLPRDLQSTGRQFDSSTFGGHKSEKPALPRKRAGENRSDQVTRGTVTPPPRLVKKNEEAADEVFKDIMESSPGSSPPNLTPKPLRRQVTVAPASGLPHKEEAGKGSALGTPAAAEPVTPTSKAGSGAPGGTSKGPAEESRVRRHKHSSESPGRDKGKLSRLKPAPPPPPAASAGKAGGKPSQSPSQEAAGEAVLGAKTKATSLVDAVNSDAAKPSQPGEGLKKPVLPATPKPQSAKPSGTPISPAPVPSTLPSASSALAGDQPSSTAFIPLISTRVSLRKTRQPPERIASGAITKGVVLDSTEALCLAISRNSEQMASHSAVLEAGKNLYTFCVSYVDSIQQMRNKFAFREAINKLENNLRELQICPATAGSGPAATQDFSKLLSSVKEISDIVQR

The assay has as its target Tyrosine-protein kinase ABL1 (Homo sapiens) (UniProt P00519). Briefly: ERF_FR_ENZ_hABL1: Eurofins (ERF) Enzymatic Radiometric [Km ATP] KinaseProfiler LeadHunter Assay for human ABL1 Thymidine Kinase. Here is the method:
ERF_FR_ENZ_hABL1 is a biochemical, single-readout assay that uses extracted gene-proteins in a cell-free assay. Measurements were taken 0.5 hour after chemical dosing in a 96-well plate. See Abl Human TK Kinase Enzymatic LANCE Assay [Km ATP], Cerep.ERF_FR_ENZ_hABL1 is an assay component calculated from the ERF_FR_ENZ_hABL1 assay. It is designed to measure enzyme activity using a type of enzyme reporter as detected by fluorescence intensity with LANCE technology.Data from the assay component ERF_FR_ENZ_hABL1 was analyzed at the assay endpoint, ERF_FR_ENZ_hABL1, in the positive analysis fitting direction relative to DMSO as the negative control and baseline of activity. Using a type of enzyme reporter, loss-of-signal activity can be used to understand changes in enzymatic activity as they relate to gene ABL1. To generalize the intended target to other relatable targets, this assay endpoint is annotated to the kinase intended target family, where the subfamily is serine/threonine kinase.
ABL (h) is incubated with 8 mM MOPS pH 7.0, 0.2 mM EDTA, 50 uM […], 10 mM Mg Acetate and [g- 33P]- ATP (specific activity and concentration as required). The reaction is initiated by the addition of the Mg/ATP mix. After incubation for 40 minutes at room temperature, the reaction is stopped by the addition of phosphoric acid to a concentration of 0.5%. An aliquot of the reaction is then spotted onto a filter and washed four times for 4 minutes in 0.425% phosphoric acid and once in methanol prior to drying and scintillation counting. Compound should be supplied in 100%DMSO .We require a stock solution at a concentration of at least 50x higher than the Final Assay Concentration of your cpd. A 10mM stock is also acceptable. When ordering fewer than 60 kinase assays,we need 120uL of 50x concentrated stock. For more than 60 assays, we need 420uL of 50xcc stock. Please apply the conversion if you provide 10mM stock solution or compounds in powder form (pre-weighed is required) From 50 cpds supplied as solids, the TAT will be extended.
As to `COc1cc(/C=C/C(=O)CC(=O)/C=C/c2ccc(O)c(OC)c2)ccc1O`, the AC50 is 1370 nM (active).
`O=C(/C=C/c1ccc(O)cc1)CC(=O)/C=C/c1ccc(O)cc1`: the concentration at half-maximal activity (AC50) is 843 nM (active).
Regarding `COc1cc(CCC(=O)CC(=O)CCc2ccc(O)c(OC)c2)ccc1O`, the call was inactive.
